HepG2 viability: qHTS for Inhibitors of TGF-b: Cytotox Counterscreen; AID 588856, 2011; HepG2 CAGA-GFP viability, ATP luminescence, 18 h; Potency, µM (titrated, usually from 46.1 µM), without a hit: at the top dose activity change, negative = cytotoxicity, most hits filed as cytotoxic; actives 0.76% (n = 410,000); note: potency is the fitted concentration of half-maximal effect
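HepG2 CAGA-GFP cells (1000/well, DMEM with 1% FBS) received compound, then TGF-beta at 500 pg/mL final, and were incubated 18 hours at 37 degrees C. Viability was read by CellTiter-Glo luminescence. Media-only wells were set as complete cell-killing and DMSO as no toxicity.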
TDP1 cell noCPT: qHTS for Inhibitors of human tyrosyl-DNA phosphodiesterase 1 (TDP1): qHTS in cells in absence of CPT; Potency, µM (series often up to 46.2 µM), without a hit: at the top dose activity change, negative = growth inhibition, actives largely listed as inhibitors; DT40 Tdp1-/- hTDP1 cells, no CPT, ATP luminescence, 48 h; actives 15% (n = 420,000); note: potency is the fitted concentration of half-maximal effect; % is set by controls: 0 for no effect and ±100 for the full control effect; nearly all actives have a fitted effect of over 55% in size
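Camptothecin absent (DMSO only). Human TDP1-complemented DT40 knockout cells, 400 cells/well, 37 °C for minimum 48 hr; ATP measured via CellTiter-Glo, 30 min dark incubation, luminescence.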
DT40 TDP1 CPT: qHTS for Inhibitors of human tyrosyl-DNA phosphodiesterase 1 (TDP1): qHTS in cells in presence of CPT | AID 686979, 2013 | Potency, µM (doses to about 46.2 µM), for the others: at the top dose activity change, negative = growth inhibition, hits mostly inhibitors | chicken DT40 Tdp1-/-;hTDP1 cells + 20 nM CPT, ATP luminescence, 48 h | actives 12% (n = 420,000); note: potency is the fitted concentration of half-maximal effect; % is set by controls: 0 for no effect and ±100 for the full control effect; nearly all actives have a fitted effect of over 55% in size
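Chicken DT40 Tdp1-/- cells complemented with human TDP1, 400 cells/well, exposed to compounds plus 20 nM camptothecin for at least 48 h at 37 C; viability read as ATP content by CellTiter-Glo luminescence.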
TGFb inhibitor: qHTS for Inhibitors of TGF-b. actives 1.2% (n = 410,000). HepG2 CAGA-GFP TGF-b/SMAD3 reporter, GFP fluorescence, 18 h; TGF-beta stimulated, 500 pg/mL final. Potency, µM (series often up to 46.1 µM), inactives show at the top dose activity, negative = inhibition, hits mostly inhibitors; note: potency is the fitted concentration of half-maximal effect; % is set by controls: 0 for no effect and ±100 for the full control effect; nearly all actives have a fitted effect of over 65% in size
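Smad-responsive CAGA-GFP expression was quantified in HEPG2 cells exposed to compounds and 500 pg/mL final TGF-beta for 18 h at 37 degrees C; unstimulated wells defined full inhibition.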
TDP1 inh: qHTS Assay for Inhibitors of Tyrosyl-DNA Phosphodiesterase (TDP1) | recombinant TDP1, AlphaScreen DNA substrate cleavage | Potency, µM (series often up to 130 µM), without a hit: top-dose activity change, negative = inhibition, hits mostly inhibitors | actives 0.28% (n = 350,000) | AID 485290, 2010; note: potency is the fitted concentration of half-maximal effect; % is set by controls: 0 for no effect and ±100 for the full control effect; nearly all actives have a fitted effect of over 40% in size
Target sequence (Q9NUW8 whole entry, looked up): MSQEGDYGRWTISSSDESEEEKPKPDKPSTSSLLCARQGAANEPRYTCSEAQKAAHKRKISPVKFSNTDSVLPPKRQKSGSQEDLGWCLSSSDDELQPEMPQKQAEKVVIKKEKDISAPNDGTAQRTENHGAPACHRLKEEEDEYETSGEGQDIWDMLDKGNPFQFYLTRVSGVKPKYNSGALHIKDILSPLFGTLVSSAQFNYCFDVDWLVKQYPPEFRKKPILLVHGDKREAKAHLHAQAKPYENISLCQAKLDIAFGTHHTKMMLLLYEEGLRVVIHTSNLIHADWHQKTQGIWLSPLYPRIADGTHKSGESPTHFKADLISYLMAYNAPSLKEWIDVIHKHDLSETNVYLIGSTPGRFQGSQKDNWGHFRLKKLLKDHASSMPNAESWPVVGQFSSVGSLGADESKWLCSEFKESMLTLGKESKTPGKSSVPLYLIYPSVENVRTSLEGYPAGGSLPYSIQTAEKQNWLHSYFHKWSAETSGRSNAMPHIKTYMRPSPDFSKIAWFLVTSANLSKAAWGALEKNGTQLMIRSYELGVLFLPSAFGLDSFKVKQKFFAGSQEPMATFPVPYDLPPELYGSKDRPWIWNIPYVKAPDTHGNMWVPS
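Compounds were preincubated with Tdp1 (1 nM final) for 15 min at room temperature before substrate (15 nM final) started a 5 min reaction; beads (10 ug/ml final) were then added for 10 min before AlphaScreen detection.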
IL-1B inflam inh: qHTS for Inhibitors of Inflammasome Signaling: IL-1-beta AlphaLISA Primary Screen. THP-1 LPS/ATP IL-1B secretion, AlphaLISA, 16 h; stronger effect = lower value. activity change, % at 57.5 µM. actives 4.7% (n = 360,000); in the data active = activity change below about -50%; inconclusive = mostly about -30% to -49%; note: % is set by controls: 0 for no effect and ±100 for the full control effect
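Secreted IL-1B measured by AlphaLISA bead assay after 16 h compound exposure of THP-1 cells; compounds (final up to 57.5 uM) added 1 h before LPS (250 ng/mL) and ATP (1.25 mM) stimulation; lower signal means less secretion.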
* marks the source's active call; other numbers are inactive results; ! = repeats disagree; [ ] = dose if it differs, or a comment. Shown are actives, neighbours in structure and some others; about 19% of the full set was active somewhere. Unless noted, calls come from the whole dose curve; as a rule, active = well fitted curve in the direction sought with a large enough effect; inconclusive = small, poorly fitted or top-dose-only effect, or another doubt; inactive = no such curve, though single readings can be large; an effect the other way counts as inactive or inconclusive.

What do the screens show for `CCOC(=O)c1c(NC(=O)c2cc(=O)c3ccc(C)cc3o2)sc(C)c1C`?
HepG2 viability: 5%; TDP1 cell noCPT: -2%; DT40 TDP1 CPT: -9%; TGFb inhibitor: -1%; TDP1 inh: 6%

What do the screens show for `Cc1ccc(-n2nnnc2SCC(=O)c2cc(C)n(CC3CCCO3)c2C)cc1` (configuration not stated)?
HepG2 viability: 0%; TDP1 cell noCPT: -20%; DT40 TDP1 CPT: -28%; TGFb inhibitor: 3%; TDP1 inh: -6%; IL-1B inflam inh: 34

Results for c1coc(CNc2ncnc3[nH]ncc23)c1 ?
HepG2 viability: -3%; TDP1 cell noCPT: inconclusive; DT40 TDP1 CPT: 11µM*!; TGFb inhibitor: inconclusive; TDP1 inh: 0%; IL-1B inflam inh: 15

How did COc1cc(-c2cnc3c(NC=O)cc(-c4ccc(N5CCN(C)CC5)cc4)cn23)cc(OC)c1OC do in these assays?
HepG2 viability: -63%; TDP1 cell noCPT: 3.7µM*; DT40 TDP1 CPT: 3.3µM*; TGFb inhibitor: -25%; IL-1B inflam inh: 45

How did Cc1cc(OCc2cc(C(=O)N(C)Cc3ccccn3)no2)cc(C)c1Cl do in these assays?
HepG2 viability: 10%; TDP1 cell noCPT: inconclusive; DT40 TDP1 CPT: inconclusive; TGFb inhibitor: -8%; TDP1 inh: -4%; IL-1B inflam inh: inactive

What do the screens show for `CCc1ccc(-n2c(N3CCN(c4cccc(Cl)c4)CC3)nc3ccccc3c2=O)cc1`?
HepG2 viability: -23%; TDP1 cell noCPT: 8.2µM*; DT40 TDP1 CPT: 6.5µM*; TGFb inhibitor: -22%; TDP1 inh: 2%

How did Cc1ccc(C2=NC(c3ccccc3)=Nc3ccc(Cl)cc3N2)cc1 do in these assays?
HepG2 viability: -2%; TDP1 cell noCPT: 23µM*; DT40 TDP1 CPT: inconclusive; TGFb inhibitor: 11%; TDP1 inh: 7%

How did Cc1ccccc1Cn1c(NC2CCCC2)nc2c1c(=O)[nH]c(=O)n2C do in these assays?
HepG2 viability: -3%; TDP1 cell noCPT: 12%; DT40 TDP1 CPT: 3%; TGFb inhibitor: 2%; TDP1 inh: 3%; IL-1B inflam inh: 0

What do the screens show for `CC(=O)N1CCc2c(sc(NC(=O)c3ccc(S(=O)(=O)N(C)C)cc3)c2C#N)C1`?
HepG2 viability: 13%; TDP1 cell noCPT: 1%; DT40 TDP1 CPT: 23%; TGFb inhibitor: 1%; IL-1B inflam inh: 36

What do the screens show for `Cc1ccc2c(c1)c1c(n2CC(O)Cn2ccnc2C)C(=O)CCC1` (configuration not stated)?
HepG2 viability: -3%; TDP1 cell noCPT: inconclusive; DT40 TDP1 CPT: inconclusive; TGFb inhibitor: 1%; TDP1 inh: 2%; IL-1B inflam inh: -8

What do the screens show for `NS(=O)(=O)c1ccc(N/N=C2/CCCCC2C2CCCCC2)c([N+](=O)[O-])c1` (configuration not stated)?
HepG2 viability: -115%; TDP1 cell noCPT: 10µM*; DT40 TDP1 CPT: 21µM*; TGFb inhibitor: inconclusive; TDP1 inh: 10%; IL-1B inflam inh: -112*

How did NC(Cc1ccc(F)cc1)c1csc(Nc2cc(NCc3ccco3)ncn2)n1 (configuration not stated) do in these assays?
HepG2 viability: -48%; TDP1 cell noCPT: 21µM*; DT40 TDP1 CPT: 23µM*; TGFb inhibitor: inconclusive; IL-1B inflam inh: -55*

Results for CN(C)C(=O)CN1C(=O)NC(c2ccccc2)(c2ccccc2)C1=O ?
HepG2 viability: 1%; TDP1 cell noCPT: 9%; DT40 TDP1 CPT: -3%; TGFb inhibitor: 4%; TDP1 inh: 0%; IL-1B inflam inh: -14

What do the screens show for `CCOC(=O)N1CCN(C(=O)c2ccccc2NC(=O)COc2ccccc2C)CC1`?
HepG2 viability: -30%; TDP1 cell noCPT: 21µM*; DT40 TDP1 CPT: inconclusive; TGFb inhibitor: -8%; TDP1 inh: -4%; IL-1B inflam inh: 0

How did c1cncc(-c2nc(NCCCN3CCOCC3)c3c4c(sc3n2)CCC4)c1 do in these assays?
HepG2 viability: -2%; TDP1 cell noCPT: 23µM*; DT40 TDP1 CPT: inconclusive; TGFb inhibitor: -29%; TDP1 inh: 8%; IL-1B inflam inh: -129*

How did Nc1cccc(C(=O)Nc2ccc3nc(-c4cccnc4)[nH]c3c2)c1 do in these assays?
HepG2 viability: -9%; TDP1 cell noCPT: -8%; DT40 TDP1 CPT: -21%; TGFb inhibitor: 1%; TDP1 inh: -5%; IL-1B inflam inh: -15

Results for CC(C(=O)N1CCCCC1)N(C)CC(=O)Nc1ccc(Cl)cc1 (configuration not stated) ?
HepG2 viability: 4%; TDP1 cell noCPT: 16µM*; DT40 TDP1 CPT: inconclusive; TGFb inhibitor: -3%; TDP1 inh: -1%; IL-1B inflam inh: 11

Results for CC(C)(C)c1ccc(-c2n[nH]c(=S)n2CC2CCCO2)cc1 (configuration not stated) ?
HepG2 viability: 6%; TDP1 cell noCPT: 16µM*; DT40 TDP1 CPT: inconclusive; TGFb inhibitor: 5%; TDP1 inh: 1%; IL-1B inflam inh: 19

What do the screens show for `CCN(Cc1ccccc1)c1ncnc2c1nnn2C`?
HepG2 viability: -9%; TDP1 cell noCPT: -21%; DT40 TDP1 CPT: -10%; TGFb inhibitor: 31%; TDP1 inh: 3%

Results for Cc1ccc2oc(C(=O)Nc3c(C(=O)Nc4cccc(Cl)c4)oc4ccccc34)cc(=O)c2c1 ?
HepG2 viability: -36%; TDP1 cell noCPT: -10%; DT40 TDP1 CPT: -8%; TGFb inhibitor: -20%; TDP1 inh: 7%

Results for Nc1c(N(CCC2=CCCCC2)C(=O)CCCOc2ccccc2)c(=O)[nH]c(=O)n1Cc1ccccc1 ?
HepG2 viability: 3%; TDP1 cell noCPT: -28%; DT40 TDP1 CPT: -6%; TGFb inhibitor: -11%; IL-1B inflam inh: -10

How did Cc1[nH]c2ccc(-c3n[nH]c(=S)n3Cc3ccccc3)cc2c1C do in these assays?
HepG2 viability: -22%; TDP1 cell noCPT: 16µM*; DT40 TDP1 CPT: 23µM*; TGFb inhibitor: -25%; TDP1 inh: 10%; IL-1B inflam inh: -57*
